Assay outcomes from PubChem BioAssay.
In the library only some 2.9% were active in any assay of this set; here they are far more common.
MEKK2 WT-MEK5 = modulators of MEK5 binding to wildtype MEKK2, primary screen, biochemical, multiplex bead flow cytometry, Alexa488-MEK5 | Mitogen-activated protein kinase kinase kinase 2 (Homo sapiens), Q9Y2U5 | Alexa488-MEK5 binding to MEKK2 WT; actives lie on both sides | binding response (% of control), % at 10 µM | actives 1.1% (n = 290,000); in the data active = binding response below about 67% or above about 130%
MEKK2mut PB1 HTS = MEK5 binding signal on mutant MEKK2 PB1, primary screen, biochemical, multiplex bead flow cytometry, Alexa488-MEK5; Alexa488-MEK5 binding to MEKK2 mutant; percent response, % at 10 µM; actives 0.35% (n = 290,000); AID 1530, 2009; in the data active = percent response above about 24%, passing the limit was not always enough
MEKK3 PB1 HTS = modulators of MEKK3-MEK5 PB1 binding, primary screen, biochemical, wildtype MEKK3, multiplex bead flow cytometry, Alexa488-MEK5; actives 1.4% (n = 290,000); AID 1529, 2009; Mitogen-activated protein kinase kinase kinase 3 (Homo sapiens), Q99759; bead-based flow cytometry, Alexa488-MEK5 binding to MEKK3; actives lie on both sides; 0 = blocked by unlabeled MEK5, 100 = vehicle; binding response (% of control), % at 10 µM;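 active = binding response more than 3 SD above or below the average of its plate-row segment, actives on both sides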;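 note: Alexa488 bead fluorescence after subtracting the streptavidin-only scavenger bead signal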
B2AR ag = beta2AR agonists driving receptor internalization, primary screen, cell-based, FAP fluorogen, flow cytometry; actives 0.43% (n = 340,000); response, % (concentration not given with the values); Am2.2-beta2AR cells;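 active = response above a set limit, near 3 SD of response in nonfluorescent compounds, cut at about 42% in these data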
GRK2 aptamer HTS = compounds blocking aptamer binding on GRK2 – biochemical, human GRK2, bead flow cytometry, HTS, primary screen. Beta-adrenergic receptor kinase 1 (Homo sapiens), P25098. FAM-aptamer displacement from GRK2. inhibition of aptamer binding, % at 10 µM. actives 0.59% (n = 330,000). AID 488847, 2010;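 active = inhibition of aptamer binding above 40%, roughly 3 SD of noise, on plates passing a quality check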;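 note: median bead fluorescence of bound FAM aptamer so fluorescent compounds give negative values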
Target sequence (P25098 whole entry, looked up): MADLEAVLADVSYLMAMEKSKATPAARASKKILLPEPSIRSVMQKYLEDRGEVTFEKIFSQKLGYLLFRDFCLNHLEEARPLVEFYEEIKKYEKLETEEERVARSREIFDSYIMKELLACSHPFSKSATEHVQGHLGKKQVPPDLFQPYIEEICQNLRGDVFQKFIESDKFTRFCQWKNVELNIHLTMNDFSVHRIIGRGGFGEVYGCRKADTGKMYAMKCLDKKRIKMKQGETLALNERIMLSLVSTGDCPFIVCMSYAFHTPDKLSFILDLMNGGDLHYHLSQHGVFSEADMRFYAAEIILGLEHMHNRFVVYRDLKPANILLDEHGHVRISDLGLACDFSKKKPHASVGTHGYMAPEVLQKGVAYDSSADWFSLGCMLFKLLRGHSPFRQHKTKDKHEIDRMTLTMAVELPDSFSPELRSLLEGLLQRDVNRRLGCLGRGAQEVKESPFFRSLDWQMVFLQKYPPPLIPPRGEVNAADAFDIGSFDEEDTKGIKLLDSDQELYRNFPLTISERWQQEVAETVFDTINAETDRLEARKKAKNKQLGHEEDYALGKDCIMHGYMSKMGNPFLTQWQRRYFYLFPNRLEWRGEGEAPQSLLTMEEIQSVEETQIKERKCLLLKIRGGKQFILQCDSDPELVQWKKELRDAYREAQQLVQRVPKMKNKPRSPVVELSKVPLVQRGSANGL
MEKK2wt confirm = modulators of MEK5 binding to wildtype MEKK2, confirmation, biochemical, single concentration, multiplex bead flow cytometry; shares compounds with MEKK3 PB1 HTS; Alexa488-MEK5 binding to MEKK2 WT; actives lie on both sides; binding response (% of control), % at 10 µM; actives 2.4% (n = 5,900); AID 1892, 2009; in the data active = binding response below about 16% or above about 210%; inactive = in between
MEKK2mut-MEK5 = mutant MEKK2 PB1-MEK5 binding signal retest – biochemical, single concentration, multiplex bead flow cytometry, confirmation | shares compounds with MEKK3 PB1 HTS | Alexa488-MEK5 binding to MEKK2 mutant | percent response, % at 10 µM | actives 2% (n = 5,900); in the data active = percent response mostly above about 71%, no sharp cut-off; inactive = mostly below about 38%;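 note: higher means compound restores mutant binding toward wildtype level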
MEKK3 confirm = MEKK3 wild-type PB1 binding to MEK5, inhibitors, confirmation, biochemical, bead multiplex flow cytometry, single concentration, wildtype. shares compounds with MEKK3 PB1 HTS. Alexa488-MEK5 binding to MEKK3; hits give low values. actives 1.8% (n = 5,900). AID 1894, 2009. binding response (% of control), % at 10 µM;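 active = binding response below 72% of control, or above a set upper limit, though filed actives all read lower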;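 note: lower values mean stronger disruption of MEK5 binding to MEKK3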
Hits are given with their value; [ ] = dose if it differs, or a comment.

Screening NS(=O)(=O)c1ccc(NS(=O)(=O)c2ccc(NC(=S)Nc3ccccc3)cc2)cc1 returned MEKK2 WT-MEK5 inactive, MEKK2mut PB1 HTS inactive, MEKK3 PB1 HTS 4.0[inhibitor], B2AR ag inactive, GRK2 aptamer HTS inactive, MEKK2wt confirm inactive, MEKK2mut-MEK5 inactive and MEKK3 confirm inactive.
For COc1ccc(CCn2c(NN=C3CCCCC3)nc3c2c(=O)[nH]c(=O)n3C)cc1 the results were MEKK2 WT-MEK5 57[inhibitor], MEKK2mut PB1 HTS inactive, MEKK3 PB1 HTS 65[inhibitor], B2AR ag inactive, GRK2 aptamer HTS inactive, MEKK2wt confirm inactive, MEKK2mut-MEK5 inactive and MEKK3 confirm inactive.
Cc1cc(NC(=O)c2ccccc2O)nc(C)n1 was read as MEKK2 WT-MEK5 inactive, MEKK2mut PB1 HTS inactive, MEKK3 PB1 HTS inactive, B2AR ag inactive and GRK2 aptamer HTS inactive.
COc1cc(CN2CCN(c3ccccc3C)CC2)cc([N+](=O)[O-])c1O was read as MEKK2 WT-MEK5 49[inhibitor], MEKK2mut PB1 HTS inactive, MEKK3 PB1 HTS 62[inhibitor], B2AR ag inactive, GRK2 aptamer HTS inactive, MEKK2wt confirm inactive, MEKK2mut-MEK5 inactive and MEKK3 confirm inactive.
For CCOC(=O)c1cc2cc([N+](=O)[O-])ccc2oc1=O the results were MEKK2 WT-MEK5 inactive, MEKK2mut PB1 HTS inactive, MEKK3 PB1 HTS 75[inhibitor], B2AR ag inactive, GRK2 aptamer HTS inactive, MEKK2wt confirm inactive, MEKK2mut-MEK5 inactive and MEKK3 confirm inactive.
For COC(=O)[C@H](Cc1ccccc1)NC(=O)N1CCN(Cc2ccccc2)CC1 the results were MEKK2 WT-MEK5 inactive, MEKK2mut PB1 HTS inactive, MEKK3 PB1 HTS inactive, B2AR ag inactive and GRK2 aptamer HTS inactive.
For COc1ccccc1NC(=O)CSc1nc(N)c(C#N)cc1C#N the results were MEKK2 WT-MEK5 inactive, MEKK2mut PB1 HTS inactive, MEKK3 PB1 HTS 130, B2AR ag inactive, GRK2 aptamer HTS inactive, MEKK2wt confirm inactive, MEKK2mut-MEK5 inactive and MEKK3 confirm inactive.
CCOC(=O)C1CCCN(C(=O)CNC(=O)c2ccc(Br)o2)C1 (configuration not stated) was read as B2AR ag inactive and GRK2 aptamer HTS inactive.
`CCN(CC(O)Cn1c2ccccc2c2ccccc21)S(=O)(=O)c1ccc(C)cc1` (configuration not stated) gave MEKK2 WT-MEK5 inactive, MEKK2mut PB1 HTS inactive, MEKK3 PB1 HTS 125, B2AR ag inactive, GRK2 aptamer HTS inactive, MEKK2wt confirm inactive, MEKK2mut-MEK5 inactive and MEKK3 confirm inactive.
CC(=O)Nc1ccc(S(=O)(=O)N(Cc2ccccc2)C(C)C)cc1 was read as MEKK2 WT-MEK5 1.0[inhibitor], MEKK2mut PB1 HTS inactive, MEKK3 PB1 HTS 1.0[inhibitor], B2AR ag inactive, GRK2 aptamer HTS inactive, MEKK2wt confirm inactive, MEKK2mut-MEK5 inactive and MEKK3 confirm inactive.
Screening COc1cccc(Nc2nc(NCC3CCCO3)c3ccccc3n2)c1 (configuration not stated) returned MEKK2 WT-MEK5 144, MEKK2mut PB1 HTS inactive, MEKK3 PB1 HTS inactive, B2AR ag inactive, GRK2 aptamer HTS inactive, MEKK2wt confirm inactive, MEKK2mut-MEK5 inactive and MEKK3 confirm inactive.
`O=S1(=O)CC(O)C(N=Nc2c(O)n(Cc3ccccc3)c3ccccc23)C1` (configuration not stated) gave MEKK2 WT-MEK5 inactive, MEKK2mut PB1 HTS inactive, MEKK3 PB1 HTS inactive, B2AR ag inactive and GRK2 aptamer HTS inactive.
For COC(=O)C[C@H]1c2cc(C(F)(F)F)ccc2S(=O)(=O)N1C(C)(C)C the results were MEKK2 WT-MEK5 inactive, MEKK2mut PB1 HTS inactive, MEKK3 PB1 HTS inactive, B2AR ag inactive and GRK2 aptamer HTS inactive.
Screening COc1ccc2nc3cc(Cl)ccc3c(Nc3cc(C(C)C)c(O)cc3C)c2c1 returned MEKK2 WT-MEK5 146.0, MEKK2mut PB1 HTS 44.0, MEKK3 PB1 HTS inactive, B2AR ag inactive, GRK2 aptamer HTS inactive, MEKK2wt confirm inactive, MEKK2mut-MEK5 75.0 and MEKK3 confirm inactive.
`COC(=O)c1sc(-c2ccc(C(C)(C)C)cc2)cc1NC(=O)c1ccccc1C(=O)O` gave MEKK2 WT-MEK5 inactive, MEKK2mut PB1 HTS inactive, MEKK3 PB1 HTS inactive, B2AR ag inactive and GRK2 aptamer HTS inactive.
`N=c1c2c(ncn1CCN1CCOCC1)Oc1ccc3ccccc3c1C2c1ccccc1` (configuration not stated) gave MEKK2 WT-MEK5 141, MEKK2mut PB1 HTS inactive, MEKK3 PB1 HTS inactive, B2AR ag inactive, GRK2 aptamer HTS inactive, MEKK2wt confirm inactive, MEKK2mut-MEK5 inactive and MEKK3 confirm inactive.
`O=C(Cn1cc(S(=O)(=O)N2CCN(c3ccccc3F)CC2)c2ccccc2c1=O)NCCCN1CCCCCC1` gave MEKK2 WT-MEK5 7.0[inhibitor], MEKK2mut PB1 HTS inactive, MEKK3 PB1 HTS 3.0[inhibitor], B2AR ag inactive, GRK2 aptamer HTS inactive, MEKK2wt confirm inactive, MEKK2mut-MEK5 inactive and MEKK3 confirm inactive.
For COc1cc(/C=N/NC(=O)C2CC(=O)N(c3ccc(C)cc3)C2)cc(OC)c1OC (configuration not stated) the results were MEKK2 WT-MEK5 inactive, MEKK2mut PB1 HTS inactive, MEKK3 PB1 HTS inactive, B2AR ag inactive and GRK2 aptamer HTS inactive.
COc1cc(-n2c(=O)c3ccccc3n(Cc3ccccc3)c2=O)cc(OC)c1OC was read as MEKK2 WT-MEK5 inactive, MEKK2mut PB1 HTS inactive, MEKK3 PB1 HTS 134, B2AR ag inactive, GRK2 aptamer HTS inactive, MEKK2wt confirm inactive, MEKK2mut-MEK5 inactive and MEKK3 confirm inactive.
Cc1n[nH]c(=O)nc1N/N=C/c1ccc(O)c([N+](=O)[O-])c1 was read as MEKK2 WT-MEK5 inactive, MEKK2mut PB1 HTS inactive, MEKK3 PB1 HTS 129, B2AR ag inactive, GRK2 aptamer HTS inactive, MEKK2wt confirm inactive, MEKK2mut-MEK5 inactive and MEKK3 confirm inactive.
`CCOc1ccc(CCNC(=O)Cc2ccc(NC3=NC4CS(=O)(=O)CC4S3)cc2)cc1OCC` (configuration not stated) gave MEKK2 WT-MEK5 inactive, MEKK2mut PB1 HTS inactive, MEKK3 PB1 HTS inactive, B2AR ag inactive and GRK2 aptamer HTS inactive.
CSc1nc(-c2ccccc2)nn1C(=O)c1ccco1 was read as MEKK2 WT-MEK5 1.0[inhibitor], MEKK2mut PB1 HTS inactive, MEKK3 PB1 HTS 1.0[inhibitor], B2AR ag inactive, GRK2 aptamer HTS inactive, MEKK2wt confirm inactive, MEKK2mut-MEK5 inactive and MEKK3 confirm inactive.
Screening CCOc1ccc(/C=C/c2nc(C#N)c(NCCCOC)o2)cc1 returned MEKK2 WT-MEK5 inactive, MEKK2mut PB1 HTS inactive, MEKK3 PB1 HTS inactive, B2AR ag inactive and GRK2 aptamer HTS inactive.
